# Screens deposited in PubChem BioAssay by National Center for Advancing Translational Sciences (NCATS).
# NPC1 promoter act = qHTS Assay for NPC1 Promoter Activators; Huh7 NPC1 promoter luciferase reporter, 24 h; Potency, µM (series often up to 9.22 µM), inactives show at the highest dose activation, actives largely listed as activators; actives 2.4% (n = 320,000); AID 485313, 2010; also: % of control where 0% means no effect; nearly all actives have a fitted effect of over 60% in size
#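 Readout is luciferase luminescence, reflecting NPC1 promoter activation in stably transfected Huh7 cells after 24 h compound exposure at 37 °C in reduced-serum medium with 10% FBS.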
# ELG1 genotox = qHTS screen for small molecules that induce genotoxicity in human embryonic kidney (HEK293T) cells expressing luciferase-tagged ELG1. HEK293T ELG1-luciferase reporter, luminescence, 16 h. AID 504466, 2011. Potency, µM (highest dose often 46 µM), for the others: at the top dose activity change, positive = activation, usual class: activators. actives 1.3% (n = 330,000); also: % of control where 0% means no effect; nearly all actives have a fitted effect of over 60% in size
#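 Luminescence read-out: rising ELG1-luciferase signal, reflecting elevated ELG1 protein under genetic stress, flags genotoxic compounds. Cells were treated for 16 hr at 37 °C before ONE-Glo detection.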
# FLuc modulator = qHTS profiling assay for firefly luciferase inhibitor/activator using purifed enzyme and Km concentrations of substrates (counterscreen for miR-21 project); Luciferin 4-monooxygenase (Photinus pyralis), P08659; purified FLuc, Km substrates, luminescence inhibition; Potency, µM (series often up to 57.5 µM), without a hit: top-dose activity change, negative = inhibition, usual class: inhibitors; actives 6.9% (n = 360,000); AID 588342, 2011;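 also: plate controls were vehicle for no effect and reference inhibitor for full effect; nearly all actives have a fitted effect of over 55% in size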
# Target sequence (P08659 whole entry, looked up): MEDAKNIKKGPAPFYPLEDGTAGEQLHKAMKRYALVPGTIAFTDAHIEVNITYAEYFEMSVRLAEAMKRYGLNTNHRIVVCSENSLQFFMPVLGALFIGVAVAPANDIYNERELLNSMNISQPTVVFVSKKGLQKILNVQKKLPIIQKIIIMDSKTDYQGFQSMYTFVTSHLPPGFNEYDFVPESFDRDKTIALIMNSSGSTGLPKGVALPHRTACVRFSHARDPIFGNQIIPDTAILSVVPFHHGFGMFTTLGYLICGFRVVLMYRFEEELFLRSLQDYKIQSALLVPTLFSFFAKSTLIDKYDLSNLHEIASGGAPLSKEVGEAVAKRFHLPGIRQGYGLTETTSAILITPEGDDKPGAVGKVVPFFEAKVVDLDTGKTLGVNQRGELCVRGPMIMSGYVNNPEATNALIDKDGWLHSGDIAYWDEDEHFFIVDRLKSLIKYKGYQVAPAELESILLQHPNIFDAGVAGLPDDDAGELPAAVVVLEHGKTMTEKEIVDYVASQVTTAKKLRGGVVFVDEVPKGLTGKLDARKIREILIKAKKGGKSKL
#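 Purified P. pyralis luciferase (10nM final) with 10uM D-luciferin and 10uM ATP (Km levels) in 50mM Tris acetate pH 7.5, 10mM Mg acetate, 0.01% Tween-20, 0.05% BSA; qHTS 6-point titration, ~60 µM downward; luminescence read.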
# Luc counter = Counterscreen for Luciferase (Kinase-Glo TM) Inhibition | Potency, µM (titrated, usually from 38.3 µM), for the others: at the highest dose activity change, negative = inhibition, most hits filed as inhibitors | AID 1379, 2008 | Kinase-Glo luciferase, ATP luminescence, 8 min | actives 0.28% (n = 200,000); also: % is scaled to controls: 0 for no effect and ±100 for the full control effect; nearly all actives have a fitted effect of over 60% in size
#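 Inhibition of Kinase-Glo luciferase light generation was assessed at 10 uM ATP in pH 7.2 imidazole buffer, with luminescence measured after eight minutes at ambient temperature.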
# Rab9 promoter act = qHTS Assay for Rab9 Promoter Activators. Huh7 Rab9 promoter-luciferase reporter, luminescence, 24 h. Potency, µM (highest dose often 9.22 µM), for the others: top-dose activation, negative = inhibition, most hits filed as activators. actives 2.8% (n = 320,000). AID 485297, 2010; also: % of control where 0% means no effect; nearly all actives have a fitted effect of over 60% in size
#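 Steps: seed 1500 Huh7 Rab9-luc cells per well, rest 2 h at 37 °C; add compound in DMSO; incubate 24 h; add luciferase reagent, 10 min ambient; read luminescence.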
# SMN2 splice up = qHTS Assay for Enhancers of SMN2 Splice Variant Expression. HEK293 SMN2-luciferase splicing reporter, luminescence, 30-36 h. actives 2.8% (n = 210,000). Potency, µM (series often up to 46.1 µM), inactives show top-dose activity change, positive = activation, actives largely listed as activators; also: % of control where 0% means no effect; nearly all actives have a fitted effect of over 55% in size
#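 qHTS luciferase splicing reporter: luminescence rises when SMN2 exon 7 is included in transfected HEK293 cells. Compound exposure lasted 30-36 h at 37C, with 4.5 mM final sodium butyrate as control, followed by a ONE-Glo read.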
# * marks the source's active call; other numbers are inactive results; ? = inconclusive; / = no result given; [ ] = another dose, or the depositor's remark. The list is not random: actives were taken first. Their share in the collection is about 7.3%. Calls follow the shape of the dose curve; as a rule, active = well fitted curve in the direction sought with a large enough effect; inconclusive = small, poorly fitted or top-dose-only effect, or another doubt; inactive = no such curve, though single readings can be large; an effect the other way counts as inactive or inconclusive. Potency is read from the fitted curve at half-maximal effect.
SMILES,NPC1 promoter act,ELG1 genotox,FLuc modulator,Luc counter,Rab9 promoter act,SMN2 splice up
COc1ccc(S(=O)(=O)Nc2cc(-c3cn4cccc(C)c4n3)ccc2C)cc1C,/,/,?,/,/,18%
COc1cc(/C=N/NC(=O)c2sc(N)c(C#N)c2C)ccc1O,-3%,1%,-19%,-6%,3%,11%
CCn1cnnc1SCC(=O)Nc1ccccc1C(=O)NC1CC1,/,0%,/,/,/,/
COc1cccc(-c2nc(=S)c3c(o2)CCCC3)c1,3%,?,3µM*,-6%,?,?
COc1ccc(-c2[nH]ncc2/C=N/NC(=O)c2cccc([N+](=O)[O-])c2)cc1OC,-7%,-1%,-5%,-2%,-9%,/
COc1ccc(C(=O)Nc2nc(C)c(C(=O)N(C)C)s2)cc1OC,17%,?,13µM*,-15%,22%,?
Nc1ccc2oc(-c3ccccc3Cl)cc(=O)c2c1O,3.2µM*,16µM*,6.7µM*,-4%[39.9 µM],4µM*,11µM*
CCN(CC)C(=O)c1cc(-c2ccc3c(c2)OCO3)on1,4µM*,?,9.5µM*,/,3.5µM*,/
CC(C)(C)c1ccc(C(=O)Nc2nnc(C3=COCCO3)o2)cc1,-3%,-3%,21µM*,/,-2%,/
CCOc1cc(CNc2ccc(S(N)(=O)=O)cc2)cc(Cl)c1OC,3%,2%,0%,-2%,-3%,-7%
Cc1cccc(C(=O)O/N=C/c2ccc(Br)cc2)c1,-2%,?,3.4µM*,-7%,-3%,-23%
CC(=O)c1cnc(Nc2ccccc2)s1,3%,11%,-18%,5%,5%,2%
COc1ccc(CC(=O)Nc2cc3oc4ccccc4c3cc2OC)cc1,?,15%,15µM*,1%,?,14µM*
CCn1c2ccccc2c2cc(NC(=O)c3ccco3)ccc21,6%,15%,?,2%,8%,10%
CCc1noc(C)c1C(=O)Nc1nc2ccc(S(C)(=O)=O)cc2s1,22%,15%,2.4µM*,/,4%,/
CC1CCN(CC(=O)c2cccs2)CC1,14%,12%,-17%,0%,18%,5%
NC(=O)c1ccccc1OCC(=O)Nc1ccc2c(c1)CCC2,22%,6%,15µM*,/,?,/
O=c1c2c3c(sc2nc(NCCOCCO)n1Cc1ccco1)CCCCC3,?,-1%,17µM*,/,-5%,/
O=C(NN=C1CCCC1)c1cc(-c2ccc(F)cc2)nc2ccccc12,0%,7%,-20%,-3%,-8%,1%
COc1cc(/C=C2/C(=N)N3C(SC)=NSC3=NC2=O)ccc1OC(=O)c1ccco1,?,?,27µM*,/,?,/
Clc1nc2c(-c3ccccc3)nnn2c2ccccc12,0%,-10%,1.5µM*,/,-1%,/
O=C(O)c1ccc(CSc2nc3ccccc3[nH]2)cc1,2%,8%,17µM*,/,0%,/
COc1cccc2cc(CC(=O)c3ccccc3)c(=O)oc12,?,11%,17µM*,/,?,/
COCCCNC(=O)C1CCCCN1S(=O)(=O)c1ccc(F)cc1 (stereo not drawn),2%,1%,-1%,-3%,-7%,1%
CCOc1ccc(C(=O)N2CCCC2)cc1,-2%,3%,0%,0%,1%,7%
SMILES,NPC1 promoter act,ELG1 genotox,FLuc modulator,Luc counter,Rab9 promoter act,SMN2 splice up
CSc1nnc(NC(=O)c2ccc(C)c(S(=O)(=O)N3CCOCC3)c2)s1,26%,?,?,-5%,6%,11µM*
Cc1noc(C)c1COC(=O)c1cc(C)n(-c2ccccc2)c1C,28%,?,15µM*,-1%,?,-10%
CCC1C/C(=C/c2ccco2)C(=O)/C(=C/c2ccco2)C1 (stereo not drawn),1%,6%,-8%,0%,3%,-9%
O=C(Nc1ccc(Cl)cc1Cl)c1ccc(Br)o1,2.2µM*,?,13µM*,/,?,/
CSc1ccccc1OCc1cc(C(=O)N2CCC(c3ccncc3)CC2)no1,-25%,-8%,-17%,/,-20%,/
CC(=O)Nc1ccc(N/C=C/C(=O)c2ccco2)cc1,3.2µM*,4.6µM*,11µM*,?,1.6µM*,28µM*
O=C(Cc1ccc(-c2ccccc2)cc1)NCc1cccnc1,-26%,1%,-15%,-4%,-18%,-22%
Cc1cc2nc(C3CCCN(C(=S)Nc4ccccc4)C3)[nH]c2cc1C (stereo not drawn),-1%,4%,?,-3%,-3%,2%
O=C(NCCC1=CCCCC1)NC12CC3CC(CC(C3)C1)C2,0.63µM*,?,3.4µM*,1%,0.89µM*,-12%
Cc1ccc(Nc2nc(N)nc(CSc3nncn3C)n2)cc1,3.2µM*,?,13µM*,-1%,2.8µM*,18µM*
COC(=O)c1cccc(-c2noc(-c3ccccc3F)n2)c1,?,?,1.7µM*,/,0.28µM*,/
CCCn1c(N)c(Sc2ccc([N+](=O)[O-])cc2)c(=O)n(CCC)c1=O,0%,0%,5%,1%,1%,3%
O=C(c1ccc2c3c(cccc13)CC2)C1CCCN(Cc2ccc(OCCO)cc2)C1 (stereo not drawn),-2%,-3%,-2%,-7%,-13%,/
CC1CCN(c2nc3ccc(C(=O)NCCCN4CCCCC4)cc3s2)CC1,?,?,?,/,-40%,/
CCOC(=O)C1=C(C)N=C2SC(C)C(=O)N2C1/C=C/c1ccccc1OC (stereo not drawn),-1%,3%,-1%,0%,-5%,-23%
Cc1ccc(NC(=O)CNCc2ccccc2)c(Br)c1,15%,?,?,-2%,23%,3%
Cc1nnc(SCC(=O)Nc2ccc3c(c2)OCCO3)n1CC1CCCO1 (stereo not drawn),-1%,1%,-18%,2%,-6%,2%
O=C(NC1CCCCCCC1)c1ccc2c(c1)OCO2,0.79µM*,2.1µM*,3µM*,-9%,0.4µM*,5µM*
O=C(c1ccco1)N1CCN(C(=O)c2ccc(COc3ccc4c(c3)CCC4)o2)CC1,19%,-7%,?,-5%,?,14%
Cc1ccc(-n2c(C)cc(/C=N/NC(=O)c3ccc(CN4CCOCC4)cc3)c2C)cc1,-3%,-7%,15µM*,-2%,-1%,-32%
COc1ccc(-n2nc(C(=O)NCC(=O)N3CC(C)CC(C)C3)c3ccccc3c2=O)cc1OC (stereo not drawn),0%,-15%,?,/,0%,/
COc1ccccc1CN1CC(C(=O)N(C)Cc2ccc(C)o2)CCC1=O (stereo not drawn),0%,4%,?,/,2%,/
